Consider 40 compounds from PubChem BioAssay (Tox21).

Results filed as inconclusive are left out. A call without a number means that no potency is given here. Active and inactive are the calls of the source. Calls come from the whole dose curve; as a rule, active = well fitted activation curve with a large enough effect in the signal ratio in the repeat runs (not every such curve was filed as active); inconclusive = weak or mixed curves, or effect the other way; inactive = no such curve, though single readings can be large or run the other way; the % refers to the signal ratio. Where a SMILES comes first, the peptide text is derived from it. [ ]: non-standard residue; d: D form. pGlu = O=C1CC[C@@H](C(=O)O)N1

The experiment is described as follows: qHTS assay for small molecule agonists of the antioxidant response element (ARE) signaling pathway (AID 743202). The settings on record: HepG2 ARE-bla reporter, beta-lactamase FRET, 16 h; series mostly up to 73.3 µM. The text has this:
U.S. Tox21 Program National Center for Advancing Translational Sciences [NCATS] NIH Chemical Genomics Center [NCGC] U.S. Environmental Protection Agency [EPA] National Institutes of Environmental Health Sciences [NIEHS] National Toxicology Program [NTP] U.S. Food and Drug Administration [FDA] Tox21 Assay Overview: Oxidative stress has been implicated in the pathogenesis of a variety of diseases ranging from cancer to neurodegeneration. The antioxidant response element (ARE) signaling pathway plays an important role in the amelioration of oxidative stress. The CellSensor ARE-bla HepG2 cell line (Invitrogen) can be used for analyzing the Nrf2/antioxidant response signaling pathway. Nrf2 (NF-E2-related factor 2) and Nrf1 are transcription factors that bind to AREs and activate these genes. The CellSensor ARE-bla Hep G2 cell line contains a beta-lactamase reporter gene under control of the Antioxidant Response Element (ARE) stably integrated into HepG2 cells. The activation of the report gene under culture conditions can be detected by fluorescence intensity. This cell line has been used to screen the Tox21 10K compound library to identify agonists that induce oxidative stress.
Tox21 Assay Protocol Summary: The ARE-bla cells were dispensed at 2,000 cells/5 ul/well in 1536-well black wall/clear bottom plates using a Multidrop dispenser. After the assay plates were incubated at a 37 C/5% CO2 incubator for 5 hours, 23 nL of compounds dissolved in DMSO, positive controls or DMSO only was transferred to the assay plate by a pin tool. The plates were incubated at 37 C for 16 hours. After 1 uL of LiveBLAzer B/G FRET substrate was added using a Flying Reagent Dispenser, the plates were incubated at room temperature for 2 hours, and fluorescence intensity was measured by an Envision plate reader.
On the technique in general: In qHTS, concentration-response curves come from the screen itself.
Take `COCCOCC(OC)OC`: the Potency entry was “inactive”.
Turning to `CCN(CC#N)c1cccc(C)c1`, the Potency result is “inactive”.
For `Cc1ccnc(NS(=O)(=O)c2ccc(N)cc2)n1` the value was “inactive”.
As for `CCCOC(=O)CC`, the Potency entry was “inactive”.
On to `CC(CO)(CO)[N+](=O)[O-]`, for which the Potency entry was “inactive”.
Turning to `COc1c(N2CCNC(C)C2)c(F)cc2c(=O)c(C(=O)O)cn(C3CC3)c12` (stereo not given), the Potency result was “inactive”.
Take `CN1CC(=O)N/C1=N/C(=O)Nc1cccc(Cl)c1`: the Potency result is “inactive”.
For `CC[C@H]1OC(=O)[C@H](C)[C@@H](O[C@H]2C[C@@](C)(OC)[C@@H](O)[C@H](C)O2)[C@H](C)[C@@H](O[C@@H]2O[C@H](C)C[C@H](N(C)C)[C@H]2O)[C@](C)(OC)C[C@@H](C)C(=O)[C@H](C)[C@@H](O)[C@]1(C)O` the value was “inactive”; for `CCOC(=O)c1ccccc1`, “inactive”; for `CCCCCC(C)N` (stereo not given), “inactive”.
As for `[K+]`, the Potency result was “inactive”.
With `CCC(C)(CN(C)C)OC(=O)c1ccccc1` (stereo not given), the Potency entry is “inactive”.
To `CC1CCC(CO)CC1` (stereo not given) belongs “inactive”; to `CC(COc1ccccc1)NN` (stereo not given), “inactive”.
For `Cc1nc2ccc(CN(C)c3ccc(C(=O)N[C@@H](CCC(=O)O)C(=O)O)s3)cc2c(=O)[nH]1` the value was “inactive”.
As to `CCN1C=CN(C)C1C` (stereo not given), the Potency entry was “inactive”.
To `COc1ccc2cc1Oc1cc3c(cc1OC)CC[N+](C)(C)[C@H]3Cc1ccc(cc1)Oc1c(OC)c(OC)cc3c1[C@@H](C2)[N+](C)(C)CC3` belongs “inactive”; to `CC(=O)Oc1cccc(C)c1`, “inactive”; to `CCCC[N+](C)(CCCC)CCCC`, “inactive”.
Turning to `NO`, the Potency entry is “inactive”.
Consider `COc1cc2c(cc1OC)-c1cc3ccc(OC)c(OC)c3c[n+]1CC2`, for which the Potency entry is “inactive”.
To `CCNC(=O)[C@@H]1CCCN1C(=O)[C@H](CCCN=C(N)N)NC(=O)[C@H](CC(C)C)NC(=O)CNC(=O)[C@H](Cc1ccc(O)cc1)NC(=O)[C@H](CO)NC(=O)[C@H](Cc1c[nH]c2ccccc12)NC(=O)[C@H](Cc1cnc[nH]1)NC(=O)[C@@H]1CCC(=O)N1` ([pGlu]HWSYGLRP-NHEt) belongs “inactive”; to `NC(=O)N1c2ccccc2CC(=O)c2ccccc21`, “inactive”; to `FB(F)F`, “inactive”.
To `CNC(=O)Nc1ccc(Cl)c(Cl)c1` belongs “inactive”; to `CCCCN1C=CN(C)C1`, “inactive”.
Consider `CC12CCC(C(=O)C1=O)C2(C)C` (stereo not given), for which the Potency entry is “inactive”.
To `CCCCOCCOC(=O)COc1cc(Cl)c(Cl)cc1Cl` belongs “inactive”; to `CC1(C)[C@@H]2CC[C@@]1(C)[C@H](O)C2`, “inactive”.
For `C[N+]1(C)[C@@H]2CC(OC(=O)[C@H](CO)c3ccccc3)C[C@H]1[C@@H]1O[C@@H]12` (stereo not given in full) the value was “inactive”.
On to `CC(C)[C@H]1CC[C@@H](C)CC1=O`, for which the Potency entry is “inactive”.
To `CCCCOCCOC(=O)CCCCCCCCC(=O)OCCOCCCC` belongs “inactive”; to `CC(C)C1CCC(O)CC1` (stereo not given), “inactive”; to `COc1ccccc1OCC1CNC(=O)O1` (stereo not given), “inactive”.
For `O=C(O)CNC(=O)c1ccccc1` the value was “inactive”; for `[O-][n+]1cccc(CO)c1`, “inactive”; for `O=C(CO)[C@@H](O)[C@H](O)[C@@H](O)CO`, “inactive”.
For `CC[N+](CC)(CC)CCOc1cccc(OCC[N+](CC)(CC)CC)c1OCC[N+](CC)(CC)CC` the value was “inactive”; for `C[C@@H]1C[C@H]2[C@@H]3C[C@H](F)C4=CC(=O)C(Cl)=C[C@]4(C)[C@@]3(F)[C@@H](O)C[C@]2(C)[C@@]1(O)C(=O)CO`, “inactive”; for `CCOc1ccccc1OCC`, “inactive”.
